Assay outcomes deposited in PubChem BioAssay by National Center for Advancing Translational Sciences (NCATS).
In the library only some 1.3% were active in any assay of this set; here they are far more common.
IL-2 act: IL-2 activation. IL-2 activation reporter assay, cell-based qHTS; stimulated with anti-CD3/CD4/CD28 beads; in transgenic mouse T cells. activation, % (series mostly up to about 46 µM). 360,000 compounds, 0.065% hits. AID 652025; in the data active = activation above about 50%; inconclusive = mostly about 30% to 49%; note: 0% is about no effect
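Unstimulated transgenic mouse T cells; 60-min compound exposure; bead-based TCR/CD4/CD28 stimulation; 18 h culture, 37 degrees C; dual fluorescence (EGFP, DsRed) plate cytometry.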
TRPML1 ag: agonists of human TRPML1 channel. Q9GZU1. TRPML1-expressing cells, Ca2+ dye fluorescence, FDSS. activation, % (concentration not given with the values). 410,000 compounds, 0.12% hits; in the data active = activation above about 50%; inconclusive = mostly about 30% to 49%; note: 0% is about no effect
Target sequence (Q9GZU1 whole entry, looked up): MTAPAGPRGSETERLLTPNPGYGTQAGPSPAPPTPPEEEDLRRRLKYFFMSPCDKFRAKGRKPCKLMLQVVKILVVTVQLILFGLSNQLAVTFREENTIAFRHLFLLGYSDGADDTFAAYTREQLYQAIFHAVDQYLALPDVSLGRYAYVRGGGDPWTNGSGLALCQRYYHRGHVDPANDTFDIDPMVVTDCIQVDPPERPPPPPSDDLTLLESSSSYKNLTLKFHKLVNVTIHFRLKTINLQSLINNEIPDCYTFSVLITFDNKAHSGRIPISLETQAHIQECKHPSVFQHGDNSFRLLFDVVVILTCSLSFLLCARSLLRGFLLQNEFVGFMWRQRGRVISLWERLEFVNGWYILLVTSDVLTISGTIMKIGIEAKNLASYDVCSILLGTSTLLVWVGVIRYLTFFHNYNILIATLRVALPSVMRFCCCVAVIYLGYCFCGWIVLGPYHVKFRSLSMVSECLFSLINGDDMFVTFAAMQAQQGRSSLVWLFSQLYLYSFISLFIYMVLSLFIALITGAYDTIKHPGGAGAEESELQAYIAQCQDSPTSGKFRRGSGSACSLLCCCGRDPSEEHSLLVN
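TRPML1-DL cells, Tet-induced overnight (~16 h, 37 degrees C), loaded 45-90 min at room temperature with Ca8 no-wash calcium dye plus quencher. FDSS fluorescence: 10 s baseline, compound pin-transfer, 110 s agonist read, then EC80 54-4 (4uM final) and 110 s antagonist read.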
BRCA1 expr up: increases BRCA1 expression; MCF7-BRCA1-FFLuc reporter, luminescence, 48 h; response scale: scaled: vehicle 0%, 10 µM genistein 100%; Potency, µM (doses to about 46.1 µM), inactives show at the highest dose activation, actives largely listed as activators; 380,000 compounds, 1.1% hits; AID 624202; note: potency is the fitted concentration of half-maximal effect; nearly all actives have a fitted effect of over 80% in size
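MCF7-BRCA1-FFLuc cells, 2000/well in phenol-red-free MEM, attached 2 h then treated 48 h at 37 C. Luciferase luminescence read 15 min after reagent; normalized to genistein maximum activation (10microM) and DMSO, concentration-response fitted.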
PTAP TSG101 blk: blocks PTAP/TSG101 interaction to inhibit HIV-1 budding. Q99816. Fluorescence polarization, FITC-PTAP peptide / Tsg101 binding. Potency, µM (doses to about 115 µM), for the others: at the highest dose activity change, negative = inhibition, actives largely listed as inhibitors. 340,000 tested, under 10 active; active = well fitted inhibition curve with a large enough effect in the main read-out, with a control signal flat, not every such curve was filed as active; inconclusive = small, poorly fitted or top-dose-only effect, or effect the other way, or a change in a side signal; inactive = no such curve, though single readings can be large or run the other way; note: potency is the fitted concentration of half-maximal effect; % of control where 0% means no effect
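Fluorescence anisotropy tracks displacement of a FITC-tagged PTAP peptide (50 nM) from the Tsg101 binding domain (10 uM), following a 20 min room-temperature incubation at pH 7.5.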
TRPML1 inh: blocks the human TRPML1 channel. Q9GZU1. TRPML1-inducible cells, Ca2+ dye fluorescence, FDSS; stronger effect = lower value; inhibition of EC80 agonist-evoked calcium signal. activity change, negative = inhibition, % (concentration not given with the values). 390,000 compounds, 0.02% hits; in the data active = activity change below about -50%; inconclusive = between about -30% and that limit;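 note: stimulus is agonist 54-4 at its EC80 concentration; % is set by controls: 0 for no effect and ±100 for the full control effect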
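TRPML1-DL cells, Tet-induced overnight (~16 h, 37 °C) at 1,500 cells/well, were loaded with Ca8 no-wash dye plus quencher for 45-90 min at room temperature. Compounds were pinned during FDSS kinetic reading; agonist 54-4 at EC80 (4 uM final) then added.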
PKM2 activator: PKM2 (human) enzyme activation | P14618 | purified PKM2, Kinase-Glo ATP luminescence, activation; response scale: 0% is enzyme alone, no compound | Potency, µM (series often up to 57.5 µM), for inactives: at the top dose activation, most hits filed as activators | 260,000 compounds, 0.34% hits; note: potency is the fitted concentration of half-maximal effect; % is set by controls: 0 for no effect and ±100 for the full control effect; nearly all actives have a fitted effect of over 55% in size
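ATP formation by purified human PK-M2, quantified via coupled luciferase luminescence after 1 h at room temperature with 0.1 mM ADP and 0.5 mM PEP final.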
Numbers without * were called inactive; u = inconclusive; x = no result given. Unless noted, calls come from the whole dose curve; as a rule, active = well fitted activation curve with a large enough effect; inconclusive = small, poorly fitted or top-dose-only effect; inactive = no such curve, though single readings can be large or run the other way.

SMILES | IL-2 act | TRPML1 ag | BRCA1 expr up | PTAP TSG101 blk | TRPML1 inh | PKM2 activator
CN(C)c1ccc(NC(=O)COC(=O)CNC(=O)c2cccs2)cc1 | 0 | -1 | -13% | -5% | 0 | x
CN(C)c1ccc(/C=C2\C=Cc3ccccc32)cc1N | x | 0 | 17% | x | x | x
CC(=O)N1CCC(N(Cc2ccc(C)o2)C(=O)Nc2cccc(C(F)(F)F)c2)CC1 | x | -1 | x | x | -3 | x
Cc1ccsc1CN(C(=O)COc1ccc(Br)cc1)C1CCS(=O)(=O)C1 (stereo not given) | x | 0 | x | x | 32 | x
N=c1n(CC(=O)c2ccc([N+](=O)[O-])cc2)c2ccccc2n1Cc1ccccc1 | 9 | 0 | -54% | 30% | 5 | -10%
Cc1ccc2nc(NC(=O)Cc3cccs3)sc2c1 | 1 | 0 | 66% | -6% | 1 | -8%
O=C1Nc2ccccc2Oc2cc(Oc3ccc(Cl)cc3)ccc21 | x | 0 | x | x | 11 | x
COc1ccc(C(=O)NNC(=S)NC(=O)C(C)(C)C)cc1 | -1 | 51* | -47% | -8% | 32 | -1%
Cc1ccc(-n2nc(C(=O)Nc3ccc(Cl)cn3)c3c4ccccc4n(C)c3c2=O)cc1 | x | 0 | x | x | 29 | x
Cc1ccc(C(=O)NC(=S)N(C)C2CCCCC2)cc1 | -2 | 0 | 8.9µM* | 0% | 13 | -7%
CCS(=O)(=O)N1CCC(c2nc(-c3ccc(C)cc3)no2)CC1 | 2 | 0 | 30% | -7% | -12 | 0%
O=C(Nc1ccc2c(c1)CCC2)c1cnccn1 | -1 | 0 | 3.5µM* | -4% | -14 | -23%
Cc1ccc(Oc2cc([N+](=O)[O-])cc3c2C(=O)Nc2ccccc2O3)cc1 | 72* | 1 | -61% | u | -1 | 1%
CCN(CC)C(=O)C(=O)Nc1ccc(F)c(Cl)c1 | 0 | -1 | 8.9µM* | 3% | -3 | 3%
S=C(NCCc1cccc(Cl)c1)NC1CCCCC1 | -3 | 2 | 3.2µM* | 2% | -10 | -1%
Cc1ccc2cc(CCNC(=O)c3ccco3)c(=O)[nH]c2c1 | 1 | 0 | 13µM* | -3% | -14 | 7%
Nn1c(SCc2ccccc2)nc2ccccc21 | 0 | 0 | 3.2µM* | -5% | 2 | x
COc1ccccc1CNc1ncnc2c1c(-c1ccccc1)cn2-c1ccc(Br)cc1 | x | 0 | x | x | -3 | x
Cc1nc2ccc(C(=O)OC(C)C(=O)c3c(C)[nH]c4ccccc34)cc2nc1C (stereo not given) | x | -1 | 15% | x | x | x
COc1cccc2cc(-c3ccccc3)c(=O)oc12 | 0 | 1 | 2.5µM* | -1% | -2 | -36%
O=C(c1cc(-c2ccccc2)on1)N1CCN(C(=O)c2ccco2)CC1 | -1 | 1 | 44% | -2% | 6 | 22%
N/C(=N\N=C\c1ccc(Br)o1)c1nonc1N | -1 | 1 | 10µM* | -4% | -15 | 9%
Cc1nc2ccccc2nc1C | x | 0 | 0% | x | x | x
CCCCOc1ccc(C(=O)N=c2sccn2C)cc1OC | -3 | 0 | 4µM* | -5% | 3 | -1%
COc1ccc(NC(=O)CN(C)C(=O)CNC(=O)c2sc3ccccc3c2Cl)cc1 | 1 | 4 | 7.9µM* | 3% | 5 | x
SMILES | IL-2 act | TRPML1 ag | BRCA1 expr up | PTAP TSG101 blk | TRPML1 inh | PKM2 activator
Cc1ccc(/C=C/C(=O)Nc2ccc(N(C)C)cc2)o1 | -1 | 0 | 4µM* | -1% | -4 | 3%
O=c1oc(-c2cccs2)nc2sc3c(c12)CCCCC3 | -1 | 0 | 10µM* | -5% | -12 | -2%
COc1ccc(C(=O)COC(=O)c2cccs2)cc1 | 0 | 0 | 13µM* | -4% | -5 | x
COc1cc2cc(C)c(SCC(=O)N3CCN(C(=O)c4ccco4)CC3)nc2cc1OC | -3 | x | -19% | -3% | x | 18µM*
CCCc1ccc(-c2cc(C(=O)NN3CCOCC3)c3ccccc3n2)cc1 | 1 | 0 | 14µM* | -2% | 20 | -1%
Cn1c(SCc2ccccc2F)nnc1-c1cnccn1 | 0 | 0 | u | -3% | -14 | u
COc1cccc(Nc2nc(-c3ccccc3O)nc3ccccc23)c1 | 64* | x | -40% | -5% | x | x
O=C(NCCc1ccccc1)c1c(O)c2cccc3c2n(c1=O)CC3 | 1 | 1 | -28% | -3% | 18 | -5%
Cc1sc2ccccc2[n+]1CCC[n+]1c(C)sc2ccccc21 | x | 0 | x | x | x | x
COc1ccc(CN2CC[C@H]3C=CC[C@@H](C(=O)NC4CCCCC4)[C@H]3C2=O)cc1OC | x | -1 | x | x | x | x
Cc1ccc(-c2cc(C(=O)N3CCCc4ccccc43)no2)cc1 | -1 | 3 | 3.2µM* | -8% | -1 | 7%
Cc1ccc(CN2C(=O)N/C(=C\c3ccc(-c4ccc(C(=O)O)cc4C)o3)C2=O)cc1 | 0 | -1 | -21% | 0% | 0 | 9%
COc1ccc(NC(=O)NC(=O)c2ccccc2)cc1 | 1 | x | 1.1µM* | 2% | x | 1%
CC(C)(C)NC(=O)N1CCN(c2nc3ccc(Cl)cc3s2)CC1 | -4 | 0 | 10µM* | -3% | 4 | x
N#C/C(=C\c1ccc(C(=O)O)cc1)c1nc2sc3c(c2c(=O)[nH]1)CCCC3 | 301* | 9 | 11% | u | 3 | 20%
O=C(Nc1ccc2c(c1)COC2=O)c1ccc(Cl)c(Cl)c1 | -4 | 1 | 14µM* | -3% | 35 | -11%
CCn1c(COc2ccccc2OC)nc2ccccc21 | -3 | -1 | 24% | -1% | -2 | u
NCc1cn(Cc2ccccc2)nc1-c1ccccc1 | x | 0 | 26% | x | x | x
Cn1cc(/C=C/c2ccnc3ccccc23)c2ccccc21 | x | 11 | 0% | x | x | x
O=C(c1cc2cc(Br)ccc2o1)N1CCCCC1 | -3 | 0 | 4.5µM* | -1% | -6 | -2%
CCOC(=O)c1ccc(-n2c(N)c(C(=O)NCc3ccco3)sc2=S)cc1 | 0 | 1 | 0% | -5% | 1 | u
c1ccc2c(c1)Nc1cc3ccccc3cc1S2 | -3 | 1 | 7.1µM* | -2% | 2 | -29%
CC(C)Cc1cc(C(=O)NCc2cccs2)no1 | -3 | 1 | 13µM* | -2% | 40 | -2%
C(=Nc1ccc(/C=C/c2ccnc3ccccc23)cc1)c1cccs1 | x | 8 | 1% | x | x | x
